# Laboratory results reported in publication PMC7862700, “An all-to-all approach to the identification of sequence-specific readers for epigenetic DNA modifications on cytosine”.
# Key:
# Experiment in all cases: DAPPL (digital affinity profiling via proximity ligation, sequencing); 10 mM Tris-HCl pH 7.5, 50 mM NaCl, 1 mM DTT, 4% glycerol, room temperature, 30 min; GST-TFs on glutathione beads, 16-mer random dsDNA library, 0.1% formaldehyde crosslink after washing; high values mean tight binding
# FEV = biological target: T1, FEV (Homo sapiens, UniProt Q99581 1-238); conditions: protein: recombinant; tags: N-terminal GST; dsDNA, one strand shown
# T1 sequence: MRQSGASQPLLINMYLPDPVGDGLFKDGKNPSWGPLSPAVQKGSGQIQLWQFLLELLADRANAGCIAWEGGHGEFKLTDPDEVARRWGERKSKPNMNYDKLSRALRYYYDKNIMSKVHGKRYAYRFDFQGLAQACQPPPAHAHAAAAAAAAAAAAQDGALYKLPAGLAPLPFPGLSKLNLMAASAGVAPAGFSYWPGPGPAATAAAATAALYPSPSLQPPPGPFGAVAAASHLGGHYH
# Outline: (§1)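 The binding signal reported is, for every hexamer, its read frequency for a factor over its read frequency for the tag-only sample. Reads came from pools of yeast-expressed, GST-fused human transcription factors on glutathione beads, barcoded with DNA and mixed with that sample, which were incubated with 200 nmole of a random double-stranded 16-mer DNA library in Tris/NaCl/DTT/glycerol buffer at room temperature for 30 min. After washing, the pools were crosslinked with 0.1% formaldehyde, proximity-ligated with BsaI/T4 ligase for 1 h at 37 °C, PCR-amplified and sequenced on an Illumina NextSeq500.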
# ETV5 = ETV5 (Homo sapiens, UniProt P41161 1-510); conditions: protein: recombinant; tags: N-terminal GST; dsDNA, one strand shown
# Sequence of ETV5 (P41161 whole entry): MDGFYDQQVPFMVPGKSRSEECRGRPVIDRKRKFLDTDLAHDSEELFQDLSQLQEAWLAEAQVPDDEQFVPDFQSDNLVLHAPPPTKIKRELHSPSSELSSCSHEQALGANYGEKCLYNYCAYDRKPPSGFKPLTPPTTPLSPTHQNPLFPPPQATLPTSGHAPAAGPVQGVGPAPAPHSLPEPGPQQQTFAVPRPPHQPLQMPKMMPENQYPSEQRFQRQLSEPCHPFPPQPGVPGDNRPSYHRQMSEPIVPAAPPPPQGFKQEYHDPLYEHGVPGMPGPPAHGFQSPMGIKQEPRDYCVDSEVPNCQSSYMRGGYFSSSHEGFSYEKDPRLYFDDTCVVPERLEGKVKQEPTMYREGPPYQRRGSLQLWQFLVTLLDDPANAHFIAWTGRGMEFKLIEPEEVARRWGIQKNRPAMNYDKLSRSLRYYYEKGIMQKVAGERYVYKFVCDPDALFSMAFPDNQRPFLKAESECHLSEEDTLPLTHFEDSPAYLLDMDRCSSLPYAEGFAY
# Outline: as §1
# HSF1 = HSF1 (Homo sapiens, UniProt Q00613 1-529); conditions: protein: recombinant; tags: N-terminal GST; chain copies: 3; dsDNA, one strand shown
# Sequence of HSF1 (Q00613 whole entry): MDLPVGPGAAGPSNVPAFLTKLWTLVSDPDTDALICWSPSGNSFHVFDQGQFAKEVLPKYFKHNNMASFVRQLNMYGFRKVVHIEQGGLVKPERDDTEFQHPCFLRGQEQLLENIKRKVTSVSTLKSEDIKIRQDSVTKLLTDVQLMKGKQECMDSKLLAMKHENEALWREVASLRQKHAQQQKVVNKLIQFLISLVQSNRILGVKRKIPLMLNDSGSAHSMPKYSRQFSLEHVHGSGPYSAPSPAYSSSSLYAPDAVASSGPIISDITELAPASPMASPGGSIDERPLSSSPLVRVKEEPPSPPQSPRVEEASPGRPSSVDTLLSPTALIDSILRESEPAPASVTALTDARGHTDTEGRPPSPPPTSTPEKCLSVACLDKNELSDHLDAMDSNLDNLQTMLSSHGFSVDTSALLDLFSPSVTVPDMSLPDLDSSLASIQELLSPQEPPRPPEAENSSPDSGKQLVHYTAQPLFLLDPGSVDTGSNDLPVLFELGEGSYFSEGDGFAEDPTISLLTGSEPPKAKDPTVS
# Outline: as §1
# SPIC = biological target: T2, SPIC (Homo sapiens, UniProt Q8N5J4 1-248); conditions: protein: recombinant; tags: N-terminal GST; dsDNA, one strand shown
# T2 sequence: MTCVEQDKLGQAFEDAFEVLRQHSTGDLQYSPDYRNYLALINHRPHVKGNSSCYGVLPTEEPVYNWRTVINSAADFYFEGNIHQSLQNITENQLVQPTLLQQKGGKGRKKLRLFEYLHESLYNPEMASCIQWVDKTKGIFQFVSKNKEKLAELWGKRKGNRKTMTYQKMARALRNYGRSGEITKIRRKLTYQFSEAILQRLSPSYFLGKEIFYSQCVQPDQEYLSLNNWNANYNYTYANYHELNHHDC
# Outline: as §1
# ELF4 = ELF4 (Homo sapiens, UniProt Q99607 1-663); conditions: protein: recombinant; tags: N-terminal GST; dsDNA, one strand shown
# Sequence of ELF4 (Q99607 whole entry): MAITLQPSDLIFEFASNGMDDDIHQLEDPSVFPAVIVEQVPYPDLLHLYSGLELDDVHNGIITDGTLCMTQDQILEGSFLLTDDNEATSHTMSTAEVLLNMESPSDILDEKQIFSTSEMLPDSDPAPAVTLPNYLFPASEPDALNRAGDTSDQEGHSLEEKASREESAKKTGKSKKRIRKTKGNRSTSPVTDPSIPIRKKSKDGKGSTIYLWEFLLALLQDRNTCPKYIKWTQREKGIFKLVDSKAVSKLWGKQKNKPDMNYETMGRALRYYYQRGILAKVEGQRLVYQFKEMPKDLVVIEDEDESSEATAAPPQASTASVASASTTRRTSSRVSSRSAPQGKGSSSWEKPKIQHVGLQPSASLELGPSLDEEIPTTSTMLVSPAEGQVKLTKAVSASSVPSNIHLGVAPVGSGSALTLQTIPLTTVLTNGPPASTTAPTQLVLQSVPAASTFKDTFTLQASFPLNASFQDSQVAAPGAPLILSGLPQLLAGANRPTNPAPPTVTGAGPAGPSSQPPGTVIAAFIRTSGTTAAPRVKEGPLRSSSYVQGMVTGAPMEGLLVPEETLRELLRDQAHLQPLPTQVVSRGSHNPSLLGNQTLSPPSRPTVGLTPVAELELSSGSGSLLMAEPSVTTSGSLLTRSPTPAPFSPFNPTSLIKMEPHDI
# Outline: as §1
# ELK4 = biological target: T3, ELK4 (Homo sapiens, UniProt P28324-2 1-405); conditions: protein: recombinant; tags: N-terminal GST; dsDNA, one strand shown
# T3 sequence: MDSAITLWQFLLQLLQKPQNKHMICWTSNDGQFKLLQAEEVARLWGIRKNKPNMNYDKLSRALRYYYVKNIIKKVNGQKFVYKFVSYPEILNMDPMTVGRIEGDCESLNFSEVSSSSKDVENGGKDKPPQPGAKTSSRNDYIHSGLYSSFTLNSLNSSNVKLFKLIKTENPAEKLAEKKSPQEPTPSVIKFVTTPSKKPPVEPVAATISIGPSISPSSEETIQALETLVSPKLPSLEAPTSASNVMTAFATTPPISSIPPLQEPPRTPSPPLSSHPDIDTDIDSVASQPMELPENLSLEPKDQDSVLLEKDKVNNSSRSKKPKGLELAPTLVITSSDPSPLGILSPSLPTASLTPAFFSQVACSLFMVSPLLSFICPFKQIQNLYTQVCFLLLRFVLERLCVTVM
# Outline: as §1
# ELF3 = biological target: T4, ELF3 (Homo sapiens, UniProt P78545 1-371); conditions: protein: recombinant; tags: N-terminal GST; dsDNA, one strand shown
# T4 sequence: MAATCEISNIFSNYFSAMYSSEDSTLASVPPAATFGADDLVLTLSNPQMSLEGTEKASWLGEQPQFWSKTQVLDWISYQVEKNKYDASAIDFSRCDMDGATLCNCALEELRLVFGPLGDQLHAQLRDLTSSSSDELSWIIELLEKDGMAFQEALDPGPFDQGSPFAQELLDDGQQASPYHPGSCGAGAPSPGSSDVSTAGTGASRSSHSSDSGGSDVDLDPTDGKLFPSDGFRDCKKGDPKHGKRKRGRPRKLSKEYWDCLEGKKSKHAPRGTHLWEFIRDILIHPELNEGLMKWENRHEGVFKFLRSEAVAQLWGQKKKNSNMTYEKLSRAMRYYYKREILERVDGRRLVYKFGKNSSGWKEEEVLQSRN
# Outline: as §1
# CRX = CRX (Homo sapiens, UniProt O43186 1-299); conditions: protein: recombinant; tags: N-terminal GST; dsDNA, one strand shown
# Sequence of CRX (O43186 whole entry): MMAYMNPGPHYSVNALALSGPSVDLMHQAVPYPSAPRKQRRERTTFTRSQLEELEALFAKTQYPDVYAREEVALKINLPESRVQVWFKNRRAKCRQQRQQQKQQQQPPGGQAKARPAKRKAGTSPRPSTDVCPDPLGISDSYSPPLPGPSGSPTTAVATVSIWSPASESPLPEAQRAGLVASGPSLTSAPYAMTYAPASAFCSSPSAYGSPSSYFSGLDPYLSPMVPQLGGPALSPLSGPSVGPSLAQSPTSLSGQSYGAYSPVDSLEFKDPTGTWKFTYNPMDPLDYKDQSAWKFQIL
# Outline: as §1
# ETV1 = ETV1 (Homo sapiens, UniProt P50549 1-477); conditions: protein: recombinant; tags: N-terminal GST; dsDNA, one strand shown
# Sequence of ETV1 (P50549 whole entry): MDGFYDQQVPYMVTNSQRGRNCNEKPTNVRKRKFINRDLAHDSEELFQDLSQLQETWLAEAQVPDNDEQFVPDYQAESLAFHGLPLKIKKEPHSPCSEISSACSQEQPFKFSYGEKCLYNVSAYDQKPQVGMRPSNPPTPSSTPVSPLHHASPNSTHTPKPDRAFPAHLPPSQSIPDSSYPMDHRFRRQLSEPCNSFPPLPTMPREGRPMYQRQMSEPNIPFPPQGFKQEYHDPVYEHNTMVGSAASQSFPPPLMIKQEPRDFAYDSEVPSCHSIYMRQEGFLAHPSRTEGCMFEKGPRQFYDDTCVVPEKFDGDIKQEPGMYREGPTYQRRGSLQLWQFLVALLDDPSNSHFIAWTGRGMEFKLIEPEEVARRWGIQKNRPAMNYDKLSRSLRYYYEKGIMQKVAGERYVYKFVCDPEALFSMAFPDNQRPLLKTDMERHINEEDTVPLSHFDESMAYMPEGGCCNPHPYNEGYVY
# Outline: as §1
# ETV3L = biological target: T5, ETV3L (Homo sapiens, UniProt Q6ZN32 1-361); conditions: protein: recombinant; tags: N-terminal GST; dsDNA, one strand shown
# T5 sequence: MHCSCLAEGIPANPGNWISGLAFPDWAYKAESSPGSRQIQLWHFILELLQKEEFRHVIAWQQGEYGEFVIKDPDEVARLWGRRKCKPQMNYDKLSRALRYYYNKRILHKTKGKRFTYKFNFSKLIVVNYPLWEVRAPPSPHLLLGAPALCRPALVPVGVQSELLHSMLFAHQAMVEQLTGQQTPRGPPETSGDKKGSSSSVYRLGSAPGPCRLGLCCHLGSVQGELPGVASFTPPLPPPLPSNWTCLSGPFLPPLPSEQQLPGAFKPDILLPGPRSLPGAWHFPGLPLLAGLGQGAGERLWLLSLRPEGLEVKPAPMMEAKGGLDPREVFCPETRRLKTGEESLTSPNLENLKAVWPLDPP
# Outline: as §1
# ETS2 = biological target: T6, ETS2 (Homo sapiens, UniProt P15036 1-469); conditions: protein: recombinant; tags: N-terminal GST; dsDNA, one strand shown
# T6 sequence: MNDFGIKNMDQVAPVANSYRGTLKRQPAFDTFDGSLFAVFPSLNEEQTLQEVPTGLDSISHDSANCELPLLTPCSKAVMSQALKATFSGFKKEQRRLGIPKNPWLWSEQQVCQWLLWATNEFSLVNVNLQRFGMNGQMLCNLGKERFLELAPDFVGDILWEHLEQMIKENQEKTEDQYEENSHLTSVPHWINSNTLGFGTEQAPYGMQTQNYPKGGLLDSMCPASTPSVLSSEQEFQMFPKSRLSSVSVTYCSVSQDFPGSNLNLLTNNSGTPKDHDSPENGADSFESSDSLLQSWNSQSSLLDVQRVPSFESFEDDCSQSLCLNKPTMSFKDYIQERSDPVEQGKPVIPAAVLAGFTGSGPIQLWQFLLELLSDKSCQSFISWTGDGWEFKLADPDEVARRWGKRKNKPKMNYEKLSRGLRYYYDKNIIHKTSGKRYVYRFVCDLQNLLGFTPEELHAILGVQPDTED
# Outline: as §1
# SPDEF = biological target: T7, SPDEF (Homo sapiens, UniProt O95238 1-335); conditions: protein: recombinant; tags: N-terminal GST; dsDNA, one strand shown
# T7 sequence: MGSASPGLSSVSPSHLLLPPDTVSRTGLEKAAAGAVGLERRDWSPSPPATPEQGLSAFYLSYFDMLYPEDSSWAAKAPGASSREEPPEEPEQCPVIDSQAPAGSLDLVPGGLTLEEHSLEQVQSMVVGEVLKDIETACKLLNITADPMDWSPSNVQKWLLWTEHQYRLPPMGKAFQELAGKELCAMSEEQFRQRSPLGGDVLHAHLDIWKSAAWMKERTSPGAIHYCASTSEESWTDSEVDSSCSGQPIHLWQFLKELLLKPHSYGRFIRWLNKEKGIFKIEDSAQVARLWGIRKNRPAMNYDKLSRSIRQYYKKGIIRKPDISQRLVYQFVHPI
# Outline: as §1
# ETV7 = biological target: T8, ETV7 (Homo sapiens, UniProt Q9Y603 1-341); conditions: protein: recombinant; tags: N-terminal GST; dsDNA, one strand shown
# T8 sequence: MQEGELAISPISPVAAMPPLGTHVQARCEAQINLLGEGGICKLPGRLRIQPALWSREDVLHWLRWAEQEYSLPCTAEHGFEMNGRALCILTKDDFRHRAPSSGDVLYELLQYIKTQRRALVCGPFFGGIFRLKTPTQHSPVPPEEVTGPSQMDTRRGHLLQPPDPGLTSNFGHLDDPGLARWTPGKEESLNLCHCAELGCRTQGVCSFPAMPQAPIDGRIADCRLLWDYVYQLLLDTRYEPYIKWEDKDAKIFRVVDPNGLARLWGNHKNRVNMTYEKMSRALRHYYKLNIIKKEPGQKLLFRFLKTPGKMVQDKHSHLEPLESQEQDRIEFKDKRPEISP
# Outline: as §1
# ELF5 = biological target: T9, ELF5 (Homo sapiens, UniProt Q9UKW6-2 1-255); conditions: protein: recombinant; tags: N-terminal GST; dsDNA, one strand shown
# T9 sequence: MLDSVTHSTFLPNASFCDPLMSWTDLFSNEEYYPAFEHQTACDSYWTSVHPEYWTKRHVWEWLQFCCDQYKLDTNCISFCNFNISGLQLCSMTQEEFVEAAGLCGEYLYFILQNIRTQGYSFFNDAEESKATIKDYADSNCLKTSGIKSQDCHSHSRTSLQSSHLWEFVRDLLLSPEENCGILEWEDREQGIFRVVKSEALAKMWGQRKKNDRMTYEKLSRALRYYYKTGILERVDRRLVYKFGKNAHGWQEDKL
# Outline: as §1
# ETV3 = biological target: T10, ETV3 (Homo sapiens, UniProt P41162-2 1-143); conditions: protein: recombinant; tags: N-terminal GST; dsDNA, one strand shown
# T10 sequence: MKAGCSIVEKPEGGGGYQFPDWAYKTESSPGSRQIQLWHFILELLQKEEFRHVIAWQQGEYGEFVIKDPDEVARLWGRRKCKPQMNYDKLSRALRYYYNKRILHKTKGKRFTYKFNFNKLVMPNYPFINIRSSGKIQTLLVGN
# Outline: as §1
# ETV6 = ETV6 (Homo sapiens, UniProt P41212 1-452); conditions: protein: recombinant; tags: N-terminal GST; dsDNA, one strand shown
# Sequence of ETV6 (P41212 whole entry): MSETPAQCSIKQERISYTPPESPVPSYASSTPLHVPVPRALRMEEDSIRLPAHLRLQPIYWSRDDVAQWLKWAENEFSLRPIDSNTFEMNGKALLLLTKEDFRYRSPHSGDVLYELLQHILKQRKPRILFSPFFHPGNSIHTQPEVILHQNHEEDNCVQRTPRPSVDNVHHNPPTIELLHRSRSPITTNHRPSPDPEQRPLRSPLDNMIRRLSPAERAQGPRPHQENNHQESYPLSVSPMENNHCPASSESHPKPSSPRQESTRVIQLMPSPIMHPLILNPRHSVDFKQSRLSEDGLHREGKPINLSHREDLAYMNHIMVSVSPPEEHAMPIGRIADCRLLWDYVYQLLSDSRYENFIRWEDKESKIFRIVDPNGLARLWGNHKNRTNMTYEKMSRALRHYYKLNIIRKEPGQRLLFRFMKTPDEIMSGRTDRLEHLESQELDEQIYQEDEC
# Outline: as §1
# ERF = biological target: T11, ERF (Homo sapiens, UniProt P50548 1-548); conditions: protein: recombinant; tags: N-terminal GST; dsDNA, one strand shown
# T11 sequence: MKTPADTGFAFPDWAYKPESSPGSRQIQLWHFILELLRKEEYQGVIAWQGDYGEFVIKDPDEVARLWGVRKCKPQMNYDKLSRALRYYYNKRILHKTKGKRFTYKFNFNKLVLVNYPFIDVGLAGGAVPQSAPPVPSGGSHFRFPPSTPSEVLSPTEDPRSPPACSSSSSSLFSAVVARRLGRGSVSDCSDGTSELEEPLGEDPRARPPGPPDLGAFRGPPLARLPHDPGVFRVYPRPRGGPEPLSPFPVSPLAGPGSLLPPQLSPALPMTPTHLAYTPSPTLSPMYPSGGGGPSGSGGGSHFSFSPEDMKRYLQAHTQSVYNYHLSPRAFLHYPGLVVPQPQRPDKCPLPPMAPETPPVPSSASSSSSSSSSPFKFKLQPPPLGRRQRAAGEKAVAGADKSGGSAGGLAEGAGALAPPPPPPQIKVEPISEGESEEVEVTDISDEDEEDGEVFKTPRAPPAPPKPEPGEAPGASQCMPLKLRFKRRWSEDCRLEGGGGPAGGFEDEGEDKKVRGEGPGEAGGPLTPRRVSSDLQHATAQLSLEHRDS
# Outline: as §1
Sequence,binding signal (FEV),binding signal (ETV5),binding signal (HSF1),binding signal (SPIC),binding signal (ELF4),binding signal (ELK4),binding signal (ELF3),binding signal (CRX),binding signal (ETV1),binding signal (ETV3L),binding signal (ETS2),binding signal (SPDEF),binding signal (ETV7),binding signal (ELF5),binding signal (ETV3),binding signal (ETV6),binding signal (ERF)
GAATAT,"1.03 fold enrichment (6-mer frequency, TF over GST control)","1.07 fold enrichment (6-mer frequency, TF over GST control)","1.67 fold enrichment (6-mer frequency, TF over GST control)","1.13 fold enrichment (6-mer frequency, TF over GST control)","1.05 fold enrichment (6-mer frequency, TF over GST control)","1.07 fold enrichment (6-mer frequency, TF over GST control)","1.09 fold enrichment (6-mer frequency, TF over GST control)","1.2 fold enrichment (6-mer frequency, TF over GST control)","1.03 fold enrichment (6-mer frequency, TF over GST control)","1.05 fold enrichment (6-mer frequency, TF over GST control)","1.05 fold enrichment (6-mer frequency, TF over GST control)","1.02 fold enrichment (6-mer frequency, TF over GST control)","1.1 fold enrichment (6-mer frequency, TF over GST control)","1.12 fold enrichment (6-mer frequency, TF over GST control)","1.12 fold enrichment (6-mer frequency, TF over GST control)","1.07 fold enrichment (6-mer frequency, TF over GST control)",
AGACTT,"1.05 fold enrichment (6-mer frequency, TF over GST control)","1.05 fold enrichment (6-mer frequency, TF over GST control)","1.15 fold enrichment (6-mer frequency, TF over GST control)","1.08 fold enrichment (6-mer frequency, TF over GST control)","1.02 fold enrichment (6-mer frequency, TF over GST control)",,"1.13 fold enrichment (6-mer frequency, TF over GST control)","1.24 fold enrichment (6-mer frequency, TF over GST control)",,,"1 fold enrichment (6-mer frequency, TF over GST control)",,"1.02 fold enrichment (6-mer frequency, TF over GST control)","1.2 fold enrichment (6-mer frequency, TF over GST control)","1.09 fold enrichment (6-mer frequency, TF over GST control)","1.04 fold enrichment (6-mer frequency, TF over GST control)","1.02 fold enrichment (6-mer frequency, TF over GST control)"
